Screening data deposited in PubChem BioAssay by National Center for Advancing Translational Sciences (NCATS).
Most compounds without a hit are left out; they make up all but 10% or so of the library.
Lamin A splicing – changes lamin A minigene splicing in HeLa cells | AID 1487 | Potency, µM (titrated, usually from 46.1 µM), usual class: inhibitors | HeLa LMNA splicing GFP/RFP minigene ratio, 48 h | 200,000 compounds, 0.01% hits; active = well fitted inhibition curve with a large enough effect in the signal ratio, with a control signal flat, not every such curve was filed as active; inconclusive = small, poorly fitted or top-dose-only effect, or effect the other way, or a change in a side signal; the % refers to the signal ratio
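S3 HeLa cells stably expressing lamin A-EGFP splicing minigene plus DsRed2, 600 cells/well, 48 h compound exposure at 37C. Laser-scanning cytometry; analysed as GFP (500-530 nm)/RFP (575-640 nm) total intensity ratio; 0.5% DMSO vehicle.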
HPGD block – inhibitors of human 15-hydroxyprostaglandin dehydrogenase (HPGD); P15428; purified HPGD, NADH fluorescence kinetic, PGE2 substrate; Potency, µM, hits mostly inhibitors; 150,000 compounds, 4.3% hits
Target sequence (P15428 whole entry, looked up): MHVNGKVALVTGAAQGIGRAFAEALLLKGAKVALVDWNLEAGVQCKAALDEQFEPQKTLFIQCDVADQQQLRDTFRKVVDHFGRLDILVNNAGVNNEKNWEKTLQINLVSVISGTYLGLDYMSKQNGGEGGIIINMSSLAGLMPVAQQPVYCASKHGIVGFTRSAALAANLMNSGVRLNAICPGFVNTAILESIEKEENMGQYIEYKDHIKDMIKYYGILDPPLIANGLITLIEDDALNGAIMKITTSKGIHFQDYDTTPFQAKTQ
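NADH formation kinetics: reaction with 30 uM PGE2 and 1 mM NAD+ (final), 20 nM enzyme, Tris-HCl pH 8 with Tween 20, after 15 min compound preincubation at room temperature. Fluorescence change, last versus first of five reads.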
ALOX12 inhib – 12-hLO (ALOX12) enzyme inhibition | P18054 | purified 12-hLO, xylenol orange hydroperoxide absorbance | Potency, µM (top dose mostly 57.1 µM), actives largely listed as inhibitors | 150,000 compounds, 0.12% hits; active = well fitted inhibition curve with a large enough effect; inconclusive = small, poorly fitted or top-dose-only effect; note: nearly all actives have a fitted effect of over 55% in size
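Hydroperoxide output read as Fe(III)-xylenol orange absorbance, 573-to-405 nm ratio, after 30 min reaction with 40 uM arachidonic acid. Enzyme: 150 nM purified human 12hLO, 15 min compound preincubation; 25 mM Hepes pH 7.0, room temperature.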
ALDH1A1 block – blocks purified human ALDH1A1 activity | Purified ALDH1A1, NADH fluorescence, propionaldehyde substrate | Potency, µM (doses to about 75.3 µM), usual class: inhibitors | 220,000 compounds, 7.3% hits | AID 1030
PNC inhibitor – inhibitors of perinucleolar compartment assembly. PC3M PTB-GFP, PNC prevalence imaging, 16 h; hits give low values. activity change (PNC), negative = inhibition, % at 10 µM. 140,000 compounds, 3.1% hits;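 active = readout at or below -70, meaning at least 70% loss of cells showing the perinucleolar compartment, a nuclear body marking cancer cells; inconclusive = readout between -30 and a set limit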
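PC3M cells stably expressing PTB-GFP, 750–1000 cells/well, treated 16 h at 37 °C with compound (23 nl of library stock), in duplicate. After paraformaldehyde fixation and Hoechst stain, imaged at 20x; PNC prevalence scored by image analysis.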
Numbers stand for hits; 0 = inactive; ? = inconclusive; - = no result shown; [ ] = another dose, or the depositor's remark. Unless noted, calls come from the whole dose curve; as a rule, active = well fitted inhibition curve with a large enough effect (not every such curve was filed as active); inconclusive = small, poorly fitted or top-dose-only effect, or another doubt; inactive = no such curve, though single readings can be large or run the other way.

SMILES	Lamin A splicing	HPGD block	ALOX12 inhib	ALDH1A1 block	PNC inhibitor
Cc1nnc(NC(=O)c2ccc3c(c2)C(=O)N(CC2CCCO2)C3=O)s1 (stereo unspecified)	0	0	0	?	-90
Fc1ccc(CSc2nc3ccccc3[nH]2)c2ccccc12	?	?	0	0	0
CCN(CCCNC(=O)COc1cc(=O)n(C)c2ccccc12)c1ccccc1	0	0	0	0	0
O=C(NCCCNc1ccc([N+](=O)[O-])cc1)C(F)(F)F	?	20µM	?	?	0
COc1ccc(-c2cc(N)n(S(=O)(=O)c3ccc(C)cc3)n2)c(OC)c1	0	0	0	?	-91.4
Cc1ccc(C(=O)N2NC(c3ccc(F)cc3)C3C(=O)N(c4ccc(C)c(C)c4)C(=O)C32)cc1 (stereo unspecified)	?	?	0	0	-90
CCCCOc1ccc(C(O)(CCC)CCN2CCOCC2)cc1 (stereo unspecified)	?	0	0	5.62µM	0
Cc1ccc(CNC(=O)CSc2ccsc2[N+](=O)[O-])cc1	?	-	-	0	-
COc1cccc(-c2cc(C(=O)N3CCCc4ccccc43)no2)c1	0	0	0	?	0
CCOc1ccccc1NC(=O)N(C)CCc1c(C)nn(CC)c1C	0	-	-	-	-
COc1ccc(NS(=O)(=O)c2ccc(N3CCOCC3)c(NC(=O)c3ccc(OC)cc3)c2)cc1	?	0	0	0	?
COc1ccc(N2C(=O)CC(N3CCN(c4ccc(S(=O)(=O)N5CCCC5)cc4)CC3)C2=O)cc1 (stereo unspecified)	0	0	0	22µM	0
O=c1[nH][nH]c(=S)n1C1CCCCC1	-	-	-	1.3µM	-
Cc1ccc(Cl)cc1N(C)C(=O)c1sc2nc3n(c(=O)c2c1C)CCCC3	0	-	-	-	-
CCc1cccc(C)c1NC(=O)c1cccc(N(C)C)c1	0	14µM	0	?	0
Nc1nc(NCc2ccco2)nc(N2CCN(Cc3ccccc3)CC2)c1[N+](=O)[O-]	-	-	-	0	-
CN(C)Cc1ccccc1-c1nc(NC2CCNCC2)c2ccccc2n1	?	-	-	0	-
CN1CCc2c(sc3c2c(=O)n(-c2ccccc2)c2nnc(SCc4ccccc4)n32)C1	0	?	0	25µM	0
Cc1ccc2c(c1)c(=O)c(C(=O)c1ccncc1)cn2CC(=O)Nc1ccccc1Cl	0	-	-	-	-
O=C(CSc1nnc(C2COc3ccccc3O2)o1)Nc1ccc(F)cc1Cl (stereo unspecified)	0	-	-	10µM	-
N/C(=N\OC(=O)c1ccc(Cl)cc1Cl)c1ccccc1	0	14µM	0	0	0
COc1ccc2cc(C(c3nnnn3C3CCCC3)N3CCc4ccccc4C3)c(=O)[nH]c2c1 (stereo unspecified)	0	?	0	17.8µM	0
O=C(CSc1nc2ccccc2s1)N/N=C/c1ccco1	0	0	0	20µM	0
COc1cccc(CNC(=O)c2ccc3c(c2)nc2n3CCC(C)C2)c1 (stereo unspecified)	0	-	-	-	-
COC(=O)c1ccc(C(NC(=O)OCc2ccccc2)/C(I)=C/[C@@H](C)C(=O)NCc2ccncc2)cc1 (stereo partly specified)	-	0	0	0	-
SMILES	Lamin A splicing	HPGD block	ALOX12 inhib	ALDH1A1 block	PNC inhibitor
CCN(CCCNC(=O)COc1cc(=O)n(CC)c2ccccc12)c1ccccc1	?	0	0	0	-100.0
CC(=O)c1ccc(NC(=O)c2ccc(COc3ccccc3[N+](=O)[O-])o2)cc1	0	0	0	0	0
COCCn1c(=O)c(-c2ccc(OC)cc2)nc2cnc(Oc3ccc(OC)cc3)nc21	-	0	0	?	-
CN(C)/N=C/C=C1\CCC/C(=C/c2cccs2)C1=O	-	-	-	25µM	-
CCCCC(O)(CCN1CCOCC1)c1ccc(Cl)cc1 (stereo unspecified)	0	0	0	28.2µM	0
CC1(C)C2CC=C(/C=N/NC(=S)Nc3cccnc3)C1C2 (stereo unspecified)	?	-	-	0	-
COc1ccc2c(c1)c1nnc(SCC(=O)N3CCCCC3C)nc1n2C (stereo unspecified)	0	16µM	0	?	0
COc1ccc(CNC(=O)C2CCN(S(=O)(=O)c3c(C)noc3/C=C/c3ccccc3F)CC2)cc1	0	-	-	-	-
Cc1cc(NC(=O)CSC2=NCCS2)no1	0	0	0	0	-108.6
COc1ccc(NC(=S)NNC(=O)C2CC2c2ccc(C)cc2)cc1 (stereo unspecified)	?	0	0	2.51µM	0
